Here are results for 10 compounds from PubChem BioAssay AID1508601 (ICCB-Longwood Screening Facility, Harvard Medical School, 2020).

Out of some 5,700 compounds screened, about 85 (1%) were called active. Cut-off read from the data, not from the text of the source: active = p53-positive nuclei above about 36% (passing the limit was not always enough); inactive = the rest. The list comes from a sample in which actives are over-represented; it also holds similar structures and randomly drawn compounds. Peptide text beside a SMILES is read from it.

Assay [1] is described as follows: p53 stabilisation in HPV-positive human cells, imaging, p53-positive nuclei imaging, 24 h, 48 h (AID 1508601). Conditions: 24/48 h.
Assay [2] deals with Cellular tumor antigen p53 (Homo sapiens) (UniProt P04637). The assay is described as above. Conditions: 24/48 h, stronger effect = higher value.
Chain of Cellular tumor antigen p53 (Homo sapiens) (P04637 whole entry, looked up): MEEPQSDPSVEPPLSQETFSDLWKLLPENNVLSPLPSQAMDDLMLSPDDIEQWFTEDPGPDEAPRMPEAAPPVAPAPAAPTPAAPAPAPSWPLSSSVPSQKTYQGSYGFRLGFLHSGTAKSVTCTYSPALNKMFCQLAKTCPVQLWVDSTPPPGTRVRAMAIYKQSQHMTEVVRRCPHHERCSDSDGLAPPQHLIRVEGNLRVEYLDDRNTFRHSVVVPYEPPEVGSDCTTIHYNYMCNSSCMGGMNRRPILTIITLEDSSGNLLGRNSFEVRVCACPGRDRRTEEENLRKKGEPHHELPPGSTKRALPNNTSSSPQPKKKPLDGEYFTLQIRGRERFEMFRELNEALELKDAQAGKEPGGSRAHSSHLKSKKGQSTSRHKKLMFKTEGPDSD
[3] abbreviates: measured here: cell number at 24 h, Library stock concentration: 80 uM.
Where [4] appears, read: measured here: cell number at 24 h, Library stock concentration: 400 uM.
Setting [5] is: measured here: cell number at 24 h, Library stock concentration: 2 mM.
The mark [6] stands for this setting: measured here: cell number at 24 h, Library stock concentration: 10 mM.
The mark [7] stands for this setting: measured here: cell number at 48 h, Library stock concentration: 80 uM.
The mark [8] stands for this setting: measured here: cell number at 48 h, Library stock concentration: 400 uM.
The mark [9] stands for this setting: measured here: cell number at 48 h, Library stock concentration: 2 mM.
[10] abbreviates: measured here: cell number at 48 h, Library stock concentration: 10 mM.
Setting [11] is: Library stock concentration: 80 uM.
The mark [12] stands for this setting: Library stock concentration: 400 uM.
Setting [13] is: Library stock concentration: 2 mM.
[14] abbreviates: Library stock concentration: 10 mM.
The mark [15] stands for this setting: measured here: p53 positive nuclei at 24 h, Library stock concentration: 80 uM.
[16] abbreviates: measured here: p53 positive nuclei at 24 h, Library stock concentration: 400 uM.
[17] abbreviates: measured here: p53 positive nuclei at 24 h, Library stock concentration: 2 mM.
The mark [18] stands for this setting: measured here: p53 positive nuclei at 24 h, Library stock concentration: 10 mM.
Where [19] appears, read: measured here: cell number at 24 h, Library stock concentration: 3.33 mM.
The mark [20] stands for this setting: measured here: cell number at 48 h, Library stock concentration: 3.33 mM.
Setting [21] is: Library stock concentration: 3.33 mM.
The mark [22] stands for this setting: measured here: p53 positive nuclei at 24 h, Library stock concentration: 3.33 mM.
[23] abbreviates: measured here: cell number at 24 h, concentration not given here.
[24] abbreviates: measured here: cell number at 48 h, concentration not given here.
The mark [25] stands for this setting: measured here: p53 positive nuclei at 24 h, concentration not given here.

Turning to `CC(C)C(N)C(=O)NC(Cc1ccccc1)C(=O)O` (stereo not drawn), the nuclei count, normalised was 118% in assay [1] (setting [3]); 113% in assay [1] (setting [4]); 112% in assay [1] (setting [5]); 113% in assay [1] (setting [6]); 107% in assay [1] (setting [7]); 100% in assay [1] (setting [8]). Besides, the nuclei count, normalised in assay [1] (setting [9]) was 103%; in assay [1] (setting [10]), 102%. For the same compound, the p53-positive nuclei, normalised in assay [2] (setting [11]) was -0.188% (inactive); in assay [2] (setting [12]), 0.0868% (inactive); in assay [2] (setting [13]) it was -0.0686% (inactive); in assay [2] (setting [14]), -0.0304% (inactive); in assay [2] (setting [15]) it was -0.0726%; in assay [2] (setting [16]), -0.0759%. For the same compound, the p53-positive nuclei, normalised was 0.0367% in assay [2] (setting [17]) and -0.118% in assay [2] (setting [18]).

For the compound `O=C(Cc1ccc(-c2ccc(OCCN3CCOCC3)cc2)cn1)NCc1ccccc1`, the nuclei count, normalised in assay [1] (setting [3]) was found to be 42.9%; in assay [1] (setting [4]), 41.4%; in assay [1] (setting [5]) it was 40%; in assay [1] (setting [19]) it was 41.1%; in assay [1] (setting [6]), 39.3%; in assay [1] (setting [7]), 27.3%. Also, the nuclei count, normalised in assay [1] (setting [8]) was 26.6%; in assay [1] (setting [9]), 28.3%; in assay [1] (setting [20]), 30.8%; in assay [1] (setting [10]) it was 26.9%. Further, the p53-positive nuclei, normalised in assay [2] (setting [11]) is 3.36% (inactive); in assay [2] (setting [12]) it was 4.39% (inactive); in assay [2] (setting [13]) it was 2.81% (inactive); in assay [2] (setting [21]), 2.58% (inactive); in assay [2] (setting [14]), 4.55% (inactive); in assay [2] (setting [15]), -0.0362%. Besides, the p53-positive nuclei, normalised was found to be 1.51% in assay [2] (setting [16]), 1.32% in assay [2] (setting [17]), 0.97% in assay [2] (setting [22]) and 1.31% in assay [2] (setting [18]).

Turning to `CC(C)c1nc(CN(C)C(=O)NC(CCN2CCOCC2)C(=O)NC(CCC(Cc2ccccc2)NC(=O)OCc2cncs2)Cc2ccccc2)cs1` (stereo not drawn), the figures for the nuclei count, normalised in assay [1] (setting [19]) and in assay [1] (setting [20]) were 98.1% and 96.3%, respectively. The figures for the p53-positive nuclei, normalised in assay [2] (setting [21]) and in assay [2] (setting [22]) were 4.22% (inactive) and 4.44%, respectively.

As for `COCC(NC(=O)c1cnc(C)s1)C(=O)NC(COC)C(=O)NC(Cc1ccccc1)C(=O)C1(C)CO1` (stereo not drawn), the nuclei count, normalised in assay [1] (setting [19]) stood at 50.4%; in assay [1] (setting [20]), 40.7%. The results for the p53-positive nuclei, normalised in assay [2] (setting [21]) and in assay [2] (setting [22]) were 96.5% (active) and 116%, respectively.

Take `CC(C)CC(CC(=O)NO)C(=O)NC(Cc1ccc2ccccc2c1)C(=O)NC(C)C(=O)NCCN` (stereo not drawn): the nuclei count, normalised in assay [1] (setting [19]) worked out at 109%; in assay [1] (setting [20]) it was 104%. Besides, the results for the p53-positive nuclei, normalised in assay [2] (setting [21]) and in assay [2] (setting [22]) were 0.0444% (inactive) and -0.208%, respectively.

Turning to `COC(=O)[C@H](Cc1ccccc1)NC(=O)[C@@H](N)CC(=O)O` (H-Asp-Phe-OMe), the nuclei count, normalised in assay [1] (setting [23]) worked out at 91.1%; in assay [1] (setting [24]), 92%. Further, the results for the p53-positive nuclei, normalised in assay [2] (concentration not given here) and in assay [2] (setting [25]) were -0.024% (inactive) and -0.251%, respectively.

Take `C[C@H]1O[C@@H](O[C@H]2[C@@H](O)C[C@H](O[C@H]3[C@@H](O)C[C@H](O[C@H]4CC[C@]5(C)C6CC[C@]7(C)[C@@H](C8=CC(=O)OC8)CC[C@]7(O)C6CC[C@@H]5C4)O[C@@H]3C)O[C@@H]2C)C[C@H](O)[C@@H]1O` (stereo partly drawn): the nuclei count, normalised in assay [1] (setting [23]) was 49%; in assay [1] (setting [24]), 31%. Moreover, the p53-positive nuclei, normalised in assay [2] (concentration not given here) is 16.9% (inactive); in assay [2] (setting [25]) it was 3.09%.

On to `CC(C)OC(=O)CCC/C=C\C[C@@H]1[C@@H](/C=C/[C@@H](O)CCc2ccccc2)[C@H](O)C[C@@H]1O`, for which the nuclei count, normalised in assay [1] (setting [23]) is 106%; in assay [1] (setting [24]), 105%. The p53-positive nuclei, normalised in assay [2] (concentration not given here) was 0.0477% (inactive); in assay [2] (setting [25]), -0.0131%.

Consider `CCN(CC)C(=O)[C@]1(c2ccccc2)CC1CN` (stereo partly drawn), for which the nuclei count, normalised in assay [1] (setting [19]) is 107%; in assay [1] (setting [20]), 99.9%. For the same compound, the p53-positive nuclei, normalised in assay [2] (setting [21]) was -0.0572% (inactive); in assay [2] (setting [22]), -0.236%.

In the case of `COc1cccc(CN2CCN(c3ccc4cccc(OC)c4n3)CC2)c1`, the nuclei count, normalised is 109% in assay [1] (setting [23]) and 114% in assay [1] (setting [24]). Further, the p53-positive nuclei, normalised is 0.13% (inactive) in assay [2] (concentration not given here) and 0.279% in assay [2] (setting [25]).
